# According to ChEMBL document CHEMBL3988442, “University of Dundee, Small-Polar-MMV Screening Library” (2021):
# In all, about 69,000 compounds went through this assay and about 1,000 (1.4%) showed an effect of 50% or more. The sample holds strong results, similar compounds and a random draw of the others, so the mix is not that of the screen.
# System: Leishmania donovani
# Test: Leishmania intramacrophage assay
# Format: functional, organism-based
# Design: scale not given: in the data most compounds retested in dose-response had high values
compound,measurement,setting,value
O=C1N(CCC2CCCCC2)CCCC1(O)CNCCc1ccccc1 (stereo unspecified),Percent Effect,"30.3 µM, […]",74.42%
C=C(C)CNCC1(O)CCCN(Cc2ccc(F)c(F)c2)C1=O (stereo unspecified),Percent Effect,"30.3 µM, […]",36.85%
O=C1N(CCCc2ccccc2)CCCC1(O)CNCc1ccccc1 (stereo unspecified),Percent Effect,"30 µM, 30.03 µM",54.86%
O=C1N(CCCc2ccccc2)CCCC1(O)CNCC1CCCCC1 (stereo unspecified),Percent Effect,"30.3 µM, […]",36.42%
O=C1N(Cc2ccc(F)c(F)c2)CCCC1(O)CNCC1CCCCC1 (stereo unspecified),Percent Effect,"30.3 µM, […]",62.26%
O=C1N(CCc2ccccc2)CCCC1(O)CNCc1ccc(F)cc1 (stereo unspecified),Percent Effect,"30.3 µM, […]",14.91%
COCCNCC1(O)CCCN(Cc2ccc(F)c(F)c2)C1=O (stereo unspecified),Percent Effect,"30.3 µM, […]",36.88%
Cc1nsc(N2CCc3sccc3C2)n1,Percent Effect,"30.3 µM, […]",14.81%
Cc1cnn(CCCNC(=O)N2CCCCC(N3CCCC3)C2)c1 (stereo unspecified),Percent Effect,"30 µM, 30.03 µM",26.48%
Clc1cccc(OCCCN2CCOC(Cn3cncn3)C2)c1 (stereo unspecified),Percent Effect,30 µM,18.78%
CCCn1cc(CN2CCCC2c2nccc(CN(C)C)n2)cn1 (stereo unspecified),Percent Effect,"30.3 µM, […]",-4.658%
O=C(c1cc(C2CCCCN2C(=O)C2CCC2)n[nH]1)N1CCOCC1 (stereo unspecified),Percent Effect,"30.3 µM, […]",-8.909%
CCc1cnccc1C(=O)Nc1ccc(C(N)=O)nc1,Percent Effect,"30.3 µM, […]",-9.48%
NC(=O)c1ccc(NC(=O)c2ccncc2F)cn1,Percent Effect,"30.3 µM, […]",52.29%
NC(=O)c1ccc(NC(=O)c2ccncc2Cl)cn1,Percent Effect,"30.3 µM, […]",4.641%
COCC(=O)N1CCCCC1c1nc(C)c2c(n1)N(C1CC1)C(=O)CC2 (stereo unspecified),Percent Effect,"30.3 µM, […]",6.342%
c1csc(-c2cc(CN3CCN(c4nccs4)CC3)no2)c1,Percent Effect,"30.3 µM, […]",21.99%
Cc1cc(=O)[nH]cc1C(=O)N1Cc2ccccc2N(C)CC1C (stereo unspecified),Percent Effect,"30.3 µM, […]",-24.09%
Cc1cc(=O)c(C(=O)N2CCN(C)c3ccccc3C2)c[nH]1,Percent Effect,"30.3 µM, […]",-29.42%
Cc1cc(=O)[nH]cc1C(=O)N1CCN(C)c2ccccc2C1,Percent Effect,"30.3 µM, […]",57.95%
COCc1nnc(NC(=O)CN2C(=O)c3ccccc3NC2C(C)C)s1 (stereo unspecified),Percent Effect,"30.3 µM, […]",33.02%
NC(=O)CCCNC(=O)Cc1cccc(I)c1,Percent Effect,"30.3 µM, […]",7.14%
O=C(NC1CC1)NC(c1ccc(F)cc1)C1CC1 (stereo unspecified),Percent Effect,"30.3 µM, […]",4.479%
N#Cc1cccc(N2CCCC3(CN(C(=O)c4ccc[nH]4)CCO3)C2)c1 (stereo unspecified),Percent Effect,"30.3 µM, […]",1.97%
CCC1=N[C@@]2(CC[C@@H]3CN(Cc4ccccc4C)C[C@@H]32)C(=O)N1.O=C(O)C(F)(F)F,Percent Effect,"30.3 µM, […]",9.963%
CCC1=N[C@@]2(CC[C@@H]3CN(Cc4ccccc4C)C[C@@H]32)C(=O)N1C.O=C(O)C(F)(F)F,Percent Effect,"30.3 µM, […]",57.66%
CCC1=N[C@@]2(CC[C@@H]3CN(Cc4ccc(C)cc4)C[C@@H]32)C(=O)N1C.O=C(O)C(F)(F)F,Percent Effect,"30.3 µM, […]",15.86%
CCc1ccc(C2COCCN2C(=O)Nc2ccc(C(N)=O)c(Cl)c2)o1 (stereo unspecified),Percent Effect,"30.3 µM, […]",-7.006%
CC1=C(C(=O)N2CCCC(Cn3cc(CO)nn3)C2)OCCO1 (stereo unspecified),Percent Effect,"30.3 µM, […]",-4.102%
Cc1ccccc1-n1cnc(Cl)c1CO,Percent Effect,"30.3 µM, […]",0.1894%
NS(=O)(=O)c1cccnc1Nc1c(Cl)cccc1Cl,Percent Effect,"30.3 µM, […]",68.36%
NS(=O)(=O)c1cccnc1NCc1ccco1,Percent Effect,"30.3 µM, […]",37.64%
NS(=O)(=O)c1cccnc1Nc1cccc(Cl)c1Cl,Percent Effect,"30.3 µM, […]",7.348%
CC1Cc2ccccc2N1C(=O)Cn1nc(-c2cccs2)ccc1=O (stereo unspecified),Percent Effect,"30.3 µM, […]",31.43%
O=C1CC(c2ccc(C(=O)O)cc2)c2ncn(-c3ccccc3F)c2N1 (stereo unspecified),Percent Effect,"30.3 µM, […]",26.03%
CC(=O)Nc1nc(C(=O)NCc2ccc(N3CCCCCC3)nc2)cs1,Percent Effect,"30 µM, 30.03 µM",27.71%
CC(=O)Nc1nc(C(=O)Nc2ccc(N3CCCCC3)nc2)cs1,Percent Effect,"30 µM, 30.03 µM",56.06%
CC(=O)Nc1nc(C(=O)NCc2ccc(N3CCCC3)nc2)cs1,Percent Effect,30 µM,7.198%
Cc1cn2c(n1)CCC(NC(=O)CCC(F)(F)F)C2 (stereo unspecified),Percent Effect,"30 µM, 30.03 µM",-20.9%
CCc1nnc(CN2CCN(c3cccc(OC)c3)C(=O)C2)o1,Percent Effect,"30.3 µM, […]",85%
COCCc1noc(CN2CCN(c3ccc(OC)cc3)C(=O)C2C)n1 (stereo unspecified),Percent Effect,"30.3 µM, […]",6.497%
COc1ccc(N2CCN(Cc3nc(CSC)no3)C(C)C2=O)cc1 (stereo unspecified),Percent Effect,"30.3 µM, […]",-39.19%
COc1ccc(N2CCN(Cc3nc(CSC)no3)CC2=O)cc1,Percent Effect,"30.3 µM, […]",62.54%
CCc1ccc(CN2CCN(c3cccc(OC)c3)C(=O)C2)nc1,Percent Effect,"30.3 µM, […]",11.49%
COc1cc(CN2CCN(c3cccc(OC)c3)C(=O)C2)cc(OC)c1,Percent Effect,"30 µM, 30.03 µM",-0.5901%
O=C(Nc1ccccc1F)C1=NN(c2ccccc2)C(=O)CN1,Percent Effect,30 µM,-15.12%
Cc1cc(NCCc2c(C)n[nH]c2C)nc(-c2cccnc2)n1,Percent Effect,"30.3 µM, […]",4.777%
Cn1ccnc1CN(Cc1ccccn1)Cc1ccccc1Cl.O=C(O)CC(O)(CC(=O)O)C(=O)O,Percent Effect,"30.3 µM, […]",10.71%
O=C(Nc1ccc(Cl)cn1)c1cncc(C2CCNCC2)n1,Percent Effect,"30.3 µM, […]",-16.97%
COc1ccccc1C(=O)N1CCN(CCc2scnc2C)CC1,Percent Effect,"30.3 µM, […]",5.837%
CCS(=O)(=O)NCC(=O)Nc1cc(CC(C)(C)C)n[nH]1,Percent Effect,"30.3 µM, […]",-13.95%
